Assay results from the supplement of paper PMC7726561.
Over roughly 1,400 sequences, “thermal melting temperature (Tm) of peptide-HLA complex” has its median near 60; the lowest 2% begin near 45. This is one part of a sample in which the lowest values are shown more often than they occur.

Target: HLA-B*07:02
Test: thermal melting temperature (Tm) of peptide-HLA complex; higher = more thermostable pHLA complex
Conditions: C1R-B*07:02
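Further: lysates heated 10 min at 37–73 °C, complexes pulled down with pan-HLA I antibody, peptide signal by DIA-MS relative to 37 °C, Tm where half the complex is unfolded.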

| Sequence | thermal melting temperature [°C] |
| --- | --- |
| AVDPNRAVPL | 60.5 |
| SPRTPVSPVKF | 59.3 |
| QPATPGLGM | 57 |
| LPSPSPRISL | 60.6 |
| LPSWGRAEL | 62.8 |
| FPRAPSTSDSV | 57.1 |
| RPASGSPFQL | 52.6 |
| HPRAPVLL | 59.5 |
| HPRSPNVLSV | 57.6 |
| SPKSPTAAL | 60.1 |
| KPWLRALQL | 59.7 |
| RPTEGVQAL | 54.3 |
| FPQHTIASL | 58.7 |
| IPRGADNLVAI | 61.8 |
| SPRAPVSPLKF | 59.5 |
| IPTKKSQVF | 58.9 |
| SPANLPAVL | 62.6 |
| SPTLPAARSSL | 56.9 |
| WPHPPGPFL | 62.3 |

| Sequence | thermal melting temperature [°C] |
| --- | --- |
| APRGTGIVSA | 57.4 |
| IPDVKGAVL | 58.7 |
| SPNLRLLDL | 63.4 |
| IPSIRNGIL | 62.8 |
| RPFERTITM | 56.5 |
| AALPFVRQAGL | 42.3 |
| APYSRPKQL | 61.5 |
| YPPNPWREI | 59.3 |
| GPDEAKIKALL | 60 |
| GPRSAQVAQSL | 40.4 |
| TPNDRFILL | 60.4 |
| RPYGVGLLI | 59 |
| YPFFRGVTI | 61.8 |
| TPRVPDNSL | 60.7 |
| MPYSNGRPAL | 58.2 |
| NVRPPNTAL | 56.8 |
| YPRPLLIAF | 62 |
| TPEEVRLPL | 62.1 |
| KPKFILSVL | 62.7 |

| Sequence | thermal melting temperature [°C] |
| --- | --- |
| NPKNPGLWL | 61 |
| TPLGTRSGL | 55.6 |
| GPHVPFTVF | 62.3 |
| KPYAHILSV | 55.5 |
| KPYPIAEVEQL | 42.7 |
| VARPLSTAL | 59.6 |
| LPELKSTL | 60.8 |
| VPRPPSLLATL | 62.9 |
| RPTGGVGAV | 54.3 |
| SPDLVRVQL | 60.7 |
| VPNQKRLTLL | 62.4 |
| SPSFPRPSL | 61.4 |
| TPQQGAQTSL | 40.5 |
| MPFPNIRSAEL | 58.2 |
| LPRSINTDTL | 58.5 |
| SPAPPLLHV | 60.8 |
| QPRLFTMDL | 60.2 |
| KPRPIIPML | 60.7 |
